# DT40 TDP1 CPT = qHTS for Inhibitors of human tyrosyl-DNA phosphodiesterase 1 (TDP1): qHTS in cells in presence of CPT. 420,000 compounds, 12% hits. chicken DT40 Tdp1-/-;hTDP1 cells + 20 nM CPT, ATP luminescence, 48 h. Potency, µM (series often up to 46.2 µM), inactives show at the highest dose activity change, negative = growth inhibition, hits mostly inhibitors; further: on the % scale 0 is the no-effect control and ±100 the full control effect; nearly all actives have a fitted effect of over 55% in size
#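 Chicken DT40 Tdp1-/- cells complemented with human TDP1, 400 cells/well, exposed to compounds plus 20 nM camptothecin for at least 48 h at 37 C; viability read as ATP content by CellTiter-Glo luminescence.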
# ClpP mod = qHTS Assay for Activators of ClpP; Potency, µM (series often up to 57.5 µM), for the others: at the top dose activity change, negative = active; 340,000 compounds, 1.9% hits; purified B. subtilis ClpP, FRET peptide cleavage, 20 min; ATP-dependent Clp protease proteolytic subunit (Bacillus subtilis (strain 168)), P80244; active means well fitted falling curve with a large enough effect; inconclusive means small, poorly fitted or top-dose-only effect; inactive means no such curve, though single readings can be large or run the other way; further: the source files actives as falling curves though it sought activators and does not explain the sign; nearly all actives have a fitted effect of over 65% in size
#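 Buffer: 100 mM Tris/HCl pH8, 100 mM KCl, 0.05% low protease BSA, 2.5% glycerol, 0.01% Tween-20. ClpP 10 microg/mL final; 20 min RT; delta FRET normalized to ADEP and DMSO controls.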
# TDP1 cell noCPT = qHTS for Inhibitors of human tyrosyl-DNA phosphodiesterase 1 (TDP1): qHTS in cells in absence of CPT; Potency, µM (series often up to 46.2 µM), for the others: top-dose activity change, negative = growth inhibition, hits mostly inhibitors; DT40 Tdp1-/- hTDP1 cells, no CPT, ATP luminescence, 48 h; 420,000 compounds, 15% hits; further: on the % scale 0 is the no-effect control and ±100 the full control effect; nearly all actives have a fitted effect of over 55% in size
#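 Readout: luminescence from CellTiter-Glo after 30 min in the dark at RT. Cells: DT40 Tdp1-/- with stable hTDP1, 400/well. Exposure: compounds alone, ≥48 hr, 37 °C.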
# TDP1 inh = qHTS Assay for Inhibitors of Tyrosyl-DNA Phosphodiesterase (TDP1); Tyrosyl-DNA phosphodiesterase 1 (Homo sapiens), Q9NUW8; recombinant TDP1, AlphaScreen DNA substrate cleavage; Potency, µM (doses to about 130 µM), for inactives: top-dose activity change, negative = inhibition, hits mostly inhibitors; 350,000 compounds, 0.28% hits; further: on the % scale 0 is the no-effect control and ±100 the full control effect; nearly all actives have a fitted effect of over 40% in size
# Target sequence (Q9NUW8 whole entry, looked up): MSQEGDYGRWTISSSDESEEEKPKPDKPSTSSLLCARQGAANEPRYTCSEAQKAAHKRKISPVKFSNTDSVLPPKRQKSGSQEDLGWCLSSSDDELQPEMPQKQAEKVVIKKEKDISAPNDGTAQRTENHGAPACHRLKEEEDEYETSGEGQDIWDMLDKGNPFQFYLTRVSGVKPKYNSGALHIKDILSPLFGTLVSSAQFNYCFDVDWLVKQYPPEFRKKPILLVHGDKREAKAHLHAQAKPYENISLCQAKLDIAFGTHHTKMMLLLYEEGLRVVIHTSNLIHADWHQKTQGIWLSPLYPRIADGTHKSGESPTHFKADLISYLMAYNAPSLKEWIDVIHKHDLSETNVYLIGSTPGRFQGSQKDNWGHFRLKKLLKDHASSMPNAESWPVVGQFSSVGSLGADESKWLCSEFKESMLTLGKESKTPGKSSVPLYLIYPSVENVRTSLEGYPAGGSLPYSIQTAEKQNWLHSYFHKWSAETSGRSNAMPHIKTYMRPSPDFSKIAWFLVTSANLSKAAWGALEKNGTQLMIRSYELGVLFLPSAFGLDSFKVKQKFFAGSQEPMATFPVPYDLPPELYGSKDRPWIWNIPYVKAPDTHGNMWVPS
#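 Here, a 5' biotin and 3' phosphotyrosine-FITC DNA oligonucleotide reports Tdp1 activity: intact substrate bridges AlphaScreen beads, while cleavage leaves a 3' phosphate and drops signal. All incubations at room temperature.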
# * hit, by the source's call; ? = inconclusive; . = no result given; [ ] = another dose, or the depositor's remark. Only some compounds are listed: those with a hit (about 17% of all), similar ones and a draw of the others. Unless noted, the call rests on the fitted dose curve; in most records, active means well fitted curve in the direction sought with a large enough effect; inconclusive means small, poorly fitted or top-dose-only effect, or another doubt; inactive means no such curve, though single readings can be large; an effect the other way counts as inactive or inconclusive. Potency means the concentration at half of the fitted maximal effect.
SMILES,DT40 TDP1 CPT,ClpP mod,TDP1 cell noCPT,TDP1 inh
COc1ccc2[nH]c3c(c2c1)CCN1C(=O)C(CC(=O)NCCN2CCOCC2)C[C@H](C(=O)N2CCCCC2)[C@@]31C (stereo partly specified),-6.5%,-5.6%,-15.4%,0.2%[56.1 µM]
COC(=O)c1cc(CNC(=O)c2cccc3ccccc23)cc(NC(=O)c2ccccc2OC)c1,10.2%[9.04 µM],.,?,.
CCc1nc2ccc(C(=O)N3CCN(C(=O)c4ccco4)CC3)cn2c1N(C=O)Cc1ccc(OC)cc1,?,-7.0%,-12.5%,.
CC1CCN(c2ccc(NC(=O)c3ccc([N+](=O)[O-])o3)cc2)CC1,4.61µM*,5.1%,3.26µM*,.
Cc1ccc(C(c2nnnn2CCc2ccccc2)N2CCSCC2)cc1 (stereo unspecified),16.4µM*,-1.2%,?,9.1%
CC(C)NC(=O)C1(C#N)C=C1c1ccccc1 (stereo unspecified),?,-2.3%,16.4µM*,.
Cc1coc2c1C(=O)C(=O)c1c-2ccc2c1CCCC2(C)C,0.82µM*,-2.9%,1.3µM*,21.2%
O=C1N=c2ccccc2=C1c1sc(=S)n(NC(=O)c2ccccc2)c1O,18.4µM*,.,?,-1.3%
Cc1nc(-c2ccccn2)nc(N(C)c2ccccc2)c1Cl,2.59µM*,-1.6%,2.59µM*,.
CCCn1c(NC(=O)c2ccc([N+](=O)[O-])o2)nc2ccccc21,20.6µM*,-8.2%,?,3.5%
COc1ccc(-c2c(-c3ccsc3)oc3c2C(O)CCC3)cn1 (stereo unspecified),-21.9%,-21.2%,-21.0%,.
COC(=O)c1ccccc1NC(=O)c1ccc2c(Cl)c3c(nc2c1)CCCC3,1.8%,46.6%,4.5%,-1.2%
COc1ccc(-c2cc([C@H]3[C@@H]4C=CCC[C@@]4(C)C(=O)N3Cc3ccccc3)ccc2F)cc1,?,-23.1%,25.9µM*,-1.2%
COc1ccc(C2CC(c3ccc(C(F)(F)F)cc3)=NN2c2ccc(S(N)(=O)=O)cc2)cc1 (stereo unspecified),18.4µM*,4.8%,?,-9.6%[56.1 µM]
CCC/C=C(\CCC)C(NS(C)(=O)=O)c1ccccc1 (stereo unspecified),.,.,.,5.1%
COc1ccc(-n2c(CCNC(=O)c3ccc(-c4cccc(F)c4)cc3)nnc2SC)cc1,-0.9%[9.04 µM],.,?,.
COc1ccc(NC(=O)C(=O)c2cn(CC(=O)N3CCCC3)c3ccccc23)c(OC)c1,-8.3%,-1.7%,2.6%,3.0%
O=C(CCNC(=O)c1ccc([N+](=O)[O-])cc1)Nc1cccc(S(=O)(=O)N2CCCCC2)c1,?,0.8%,?,5.6%
CN(C)CCNC(=O)c1coc(=O)c(Br)c1,2.31µM*,-7.7%,5.8µM*,0.0%
O=C(CCS(=O)(=O)c1ccccc1)Nc1ccc(Cl)cn1,-3.0%,.,-12.9%,-12.9%
Cc1cccc(-c2cc(C(=O)O)c3c(-c4ccc(F)cc4)[nH]nc3n2)c1,-4.2%,4.1%,-13.1%,0.0%
O=C(Cc1ccc(F)cc1)NCCS(=O)(=O)N1CCN(c2cccc(Cl)c2)CC1,?,-3.3%,?,.
COc1ccc(CCNC(=O)c2ccc3c(c2)N(Cc2ccccc2)C(=O)c2ccccc2S3=O)cc1OC (stereo unspecified),16.4µM*,-0.8%,11.6µM*,5.8%
COC(=O)c1ccccc1NC(=O)C1(c2cccs2)CCOCC1,?,-0.5%,20.6µM*,0.0%
CCC1Oc2ccc(C)cc2N(CC(=O)NCc2ccc(F)cc2)C1=O (stereo unspecified),?,-3.8%,?,2.6%
SMILES,DT40 TDP1 CPT,ClpP mod,TDP1 cell noCPT,TDP1 inh
Cc1cc(C)c2nc(SCC(=O)N3CC(=O)Nc4ccccc43)c(C#N)cc2c1,1.3µM*,-11.0%,1.3µM*,-2.2%
O=C(OCc1ccccc1F)c1cnc(Cl)c(Cl)c1,27.7%,.,1.3%,89.1µM*
CCOc1ccc(-c2nc3c(C#N)c[nH]n3c2NC2CCCCC2)cc1,8.2µM*,0.9%,7.31µM*,11.4%
COc1ccc(-n2c(=O)c(CCc3ccccc3)nc3cncnc32)cc1,-25.0%,.,-3.3%,.
COc1ccc(/C=N/NC(=O)CCSc2nc3ccccc3s2)cc1,5.8µM*,-0.3%,2.59µM*,4.4%
CCOC(=O)C1(CC2CC2)CCN(Cc2cc(Cl)c(O)c(OC)c2)CC1,6.1%,.,-29.3%,2.4%
CCC(CO)Oc1cc(NCc2cccc(C)c2)c2ncn(C(C)C)c2c1 (stereo unspecified),20.6µM*,-0.2%,?,4.4%
